According to the supplement of paper PMC6555819:

Columns and labels:
Test in all cases: PBM binding z-score (relative to random genomic background probes); higher = stronger binding; sequences stand for … in GC…GCGATTGACAGCGTAGAATGAAGG
[1] = tested on: FXR:RXRa (NR concentration 270 nM, RXRa partner concentration 90 nM)
Outline: (§1)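 Each nuclear receptor dimer, without ligand, was incubated for 1 h on custom Agilent 4×180K protein-binding microarrays. Binding was detected with antibodies against each partner (one per run), and scanned fluorescence was regression-normalized. The binding z-scores are referenced to random human genomic background probes.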

[2] = tested on: LXRa:RXRa (NR concentration 270 nM, RXRa partner concentration 90 nM)
Outline: as §1

[3] = tested on: LXRa homodimer (NR concentration 270 nM)
Outline: as §1

[4] = tested on: LXRb:RXRa (NR concentration 270 nM, RXRa partner concentration 90 nM)
Outline: as §1

[5] = tested on: LXRb homodimer (NR concentration 270 nM)
Outline: as §1

[6] = tested on: PPARa:RXRa (NR concentration 270 nM, RXRa partner concentration 90 nM)
Outline: as §1

[7] = tested on: PPARg:RXRa (NR concentration 180 nM, RXRa partner concentration 90 nM)
Outline: as §1

[8] = tested on: PPARg:RXRa 270nM:90nM, anti-RXR (NR concentration 270 nM, RXRa partner concentration 90 nM)
Outline: as §1

[9] = tested on: PPARg:RXRa 30nM:10nM, anti-RXR (NR concentration 30 nM, RXRa partner concentration 10 nM)
Outline: as §1

[10] = tested on: PPARg:RXRa 90nM:30nM, anti-RXR (NR concentration 90 nM, RXRa partner concentration 30 nM)
Outline: as §1

[11] = tested on: PPARg:RXRa DBDmut IVT, anti-RXR (DBD mutation: RXRa K156A/R161A, NR concentration 270 nM, RXRa partner concentration 90 nM)
Outline: as §1

[12] = tested on: PPARg:RXRa IVT, anti-PPARg (NR concentration 270 nM, RXRa partner concentration 90 nM)
Outline: as §1

[13] = tested on: PPARg DBDmut:RXRa IVT, anti-PPARg (DBD mutation: PPARg1 K132A/R137A, NR concentration 270 nM, RXRa partner concentration 90 nM)
Outline: as §1

[14] = tested on: PPARg DBDmut IVT, anti-PPARg (DBD mutation: PPARg1 K132A/R137A, NR concentration 270 nM)
Outline: as §1

[15] = tested on: PPARg homodimer (NR concentration 180 nM)
Outline: as §1

[16] = tested on: PXR:RXRa (NR concentration 270 nM, RXRa partner concentration 90 nM)
Outline: as §1

[17] = tested on: PXR homodimer (NR concentration 270 nM)
Outline: as §1

[18] = tested on: RARa:RXR (NR concentration 270 nM, RXRa partner concentration 90 nM)
Outline: as §1

[19] = tested on: RARa homodimer (NR concentration 270 nM)
Outline: as §1

[20] = tested on: RARb:RXRa (NR concentration 270 nM, RXRa partner concentration 90 nM)
Outline: as §1

Sequence	PBM binding z-score [1]	PBM binding z-score [2]	PBM binding z-score [3]	PBM binding z-score [4]	PBM binding z-score [5]	PBM binding z-score [6]	PBM binding z-score [7]	PBM binding z-score [8]	PBM binding z-score [9]	PBM binding z-score [10]	PBM binding z-score [11]	PBM binding z-score [12]	PBM binding z-score [13]	PBM binding z-score [14]	PBM binding z-score [15]	PBM binding z-score [16]	PBM binding z-score [17]	PBM binding z-score [18]	PBM binding z-score [19]	PBM binding z-score [20]
AGTCAAAGTTCAGGACGAGGTAACGTAGAGCACG	4.1	3.8	1.01	2.04	0.385	3.59	4.68	4.62	2.13	3.9	0.103	2.2	0.482	0.536	1.57	2.79	0.943	2.87	0.443	4.25
GCATATAGGTAAGACAAGGTGAAAGTCCGATTGT	0.406	-0.0572	-0.498	-0.135	-0.674	1.06	0.917	0.84	0.112	0.746	3.48	2.15	0.16	0.225	0.496	0.219	-0.205	1.44	-0.191	0.391
ACACCAAGGTGATCGTGAGGTCGTTGATACTAAC	1.59	1.28	0.495	1.38	-0.254	1.62	0.514	0.34	-0.275	0.0177	0.605	1.04	-0.599	0.153	0.72	2.98	1.07	2.18	0.0851	1.47
GCTCGGAGGACAAGCTCAGAGCTTTGTCCGTAGA	-0.583	-0.885	-0.935	-0.784	-0.639	-0.425	-1.69	-1.3	-1.5	-1.33	-0.93	-0.339	-0.667	-0.738	-0.886	-0.742	-0.896	-0.828	-1.84	0.862
GATGCAGGGTCAAGGCCAGAGTACGCGTATTGAT	6.64	3.82	-0.363	3.54	-0.254	5.74	5.22	4.93	1.79	3.61	1.47	3.42	-0.201	-0.81	1.2	3.59	0.224	3.86	0.306	4.54
CCGACTGGGGCAAAGGTTACCGTACTCAGTACGA	1.69	1.59	-0.472	1.95	-1.15	5.78	10.6	9.35	9.56	9.91	4.82	5.85	0.024	-0.75	1.93	2.04	-0.837	3.75	-0.437	2.39
AATACAGGGGCATCGTAGGCCAGAGTACGCACAG	0.565	0.874	0.0851	1.04	0.436	1.06	1.13	0.622	0.174	0.275	0.577	1.26	0.192	0.567	-0.0954	0.276	0.165	0.505	-0.245	1.48
AATCAAAGTTCATCTAGGTAACGTAAGATATGCT	6.64	6.2	7.11	4.15	2.37	4.75	4.35	4.25	2.04	3.19	0.153	2.87	1.79	1.11	2.75	4.95	7.06	3.24	1.38	5.22
TCTCGGAGGACACGAAAGTTCAGAGCTCGACATC	1.03	2.18	2.89	0.952	-0.575	1.14	0.211	1.25	2.34	1.81	1.71	-0.0575	-0.141	-0.597	0.949	3.3	2.7	1.27	0.226	2.78
CCGTACGGGTCACTCCAGGTTATAGCATCGGAGT	5.48	7.91	1.62	5.38	-0.751	4.45	2.97	3.49	1.05	1.9	1.15	2.49	-0.309	-1.04	1.42	5.22	0.156	3.89	-0.104	3.64
AGAATTAGGTTATTAAGATCAGGGAATTGCGGTC	0.488	0.607	0.495	0.404	0.244	1.87	1.99	2.31	1.74	1.58	6.63	5.44	1.55	1.27	1.3	0.5	0.468	0.229	1.73	0.932
GCTATTAGTTGAAAGGGCAGCCGAATGATTCTCG	0.117	0.132	-0.239	0.0989	-0.467	1.69	1.92	3.53	1.46	3.05	0.343	0.268	-0.735	-0.14	0.871	0.09	0.28	0.515	0.871	1.78
CCTATTAGTTGACCATAAGGACAACCGAAGCTCG	1.29	0.43	0.89	0.473	1.33	0.262	0.871	0.107	0.251	0.449	0.245	0.48	1.08	1.03	2.6	0.623	1.23	1.27	2.5	1.22
